Screening results deposited in PubChem by National Center for Advancing Translational Sciences (NCATS).
GALK inhibitor = inhibits human galactokinase; P51570; recombinant GALK, Kinase-Glo ATP luminescence, 1 h; Potency, µM (top dose mostly 57.5 µM), without a hit: at the highest dose activity, negative = inhibition, actives largely listed as inhibitors; 44,000 tested, under 10 active; AID 1347072;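 also: plate controls were full GALK reaction for no effect and reaction lacking GALK for full effect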
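5 nM GALK; 35 uM ATP; 100 uM D-galactose; 20 mM HEPES pH 8.0, 5 mM MgCl2, 60 mM NaCl, 1 mM DTT, 0.01% BSA; 1 h RT; Kinase-Glo Plus luminescence.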
HTT prom inh = inhibitors of huntingtin promoter activity | 48,000 tested, 0.93% active | HEK293 HTT promoter firefly luciferase reporter, 24 h | Potency, µM (doses to about 57.5 µM), for the others: top-dose activity change, negative = inhibition, most hits filed as inhibitors; also: potency is read from the fitted curve at half-maximal effect; nearly all actives have a fitted effect of over 50% in size
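Luminescence was read after Dual-Glo reagent and a 10 min room-temperature incubation. Values were normalized to vehicle (0% activity) and zero RLU (-100% activity). Reporter HEK293 cells had been exposed to compounds (up to 57.5 uM final) for 24 h.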
NTMT1 inhibitor = inhibitors of human N-terminal methyltransferase NTMT1; Q9BV86; NTMT1 MTase-Glo SAH luminescence, purified enzyme; Potency, µM (series often up to 114 µM), inactives show at the highest dose activity change, negative = inhibition, actives largely listed as inhibitors; 59,000 tested, 2.5% active; AID 1645870;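 also: potency is read from the fitted curve at half-maximal effect; plate controls were DMSO vehicle for no effect and no enzyme for full effect; nearly all actives have a fitted effect of over 65% in size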
Target sequence (Q9BV86 whole entry, looked up): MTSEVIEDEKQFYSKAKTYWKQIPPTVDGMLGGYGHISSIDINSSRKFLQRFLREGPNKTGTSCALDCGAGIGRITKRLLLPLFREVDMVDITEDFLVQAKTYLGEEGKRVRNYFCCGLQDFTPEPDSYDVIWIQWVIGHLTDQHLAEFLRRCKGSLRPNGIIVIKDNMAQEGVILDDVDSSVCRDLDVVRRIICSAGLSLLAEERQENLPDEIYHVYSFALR
SKOV3 invasion = inhibitors of ovarian cancer cell adhesion and invasion in omental model. SKOV3ip1-GFP adhesion/invasion on 3D omental model, fluorescence. AID 1963576. Potency, µM (top dose mostly 45.8 µM), without a hit: top-dose activity change, negative = inhibition, actives largely listed as inhibitors. 46,000 tested, 0.1% active;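 also: potency is read from the fitted curve at half-maximal effect; plate controls were DMSO wells for no effect and tomatine positive control wells for full effect; nearly all actives have a fitted effect of over 65% in size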
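Adhesion/invasion was scored as fixed GFP-labeled SKOV3ip1 cell counts (488/509 nm), normalized to DMSO and tomatine controls. Cancer cells in serum-free medium, with four compound doses (0.36-46 umol/L), sat 2 hr at RT then 16 hr at 37 C on a 48 hr fibroblast/mesothelial/ECM culture.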
HTT-AS promoter = activates huntingtin-antisense promoter activity; HEK293 HTT-AS promoter firefly luciferase reporter, 24 h; response scale: percent change from vehicle, -100% = no light; Potency, µM (series often up to 57.5 µM), for the others: top-dose activity change, positive = activation, usual class: activators; 48,000 tested, 0.24% active; AID 1508624; also: potency is read from the fitted curve at half-maximal effect; nearly all actives have a fitted effect of over 55% in size
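Luminescence was read after Dual-Glo reagent and a 10 min room-temperature incubation. Values were normalized to vehicle (0% activity) and zero RLU (-100% activity). Reporter HEK293 cells had been exposed to compounds (up to 57.5 uM final) for 24 h.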
PTAP-TSG101 blk = inhibitors of HIV-1 PTAP binding to human TSG101, validation | Q99816 | Fluorescence polarization, FITC-PTAP peptide/Tsg101, 20 min | Potency, µM (top dose mostly 115 µM), hits mostly inhibitors | 44,000 tested, under 10 active | AID 1347069; also: potency is read from the fitted curve at half-maximal effect; 0% is about no effect
Target sequence (Q99816 whole entry, looked up): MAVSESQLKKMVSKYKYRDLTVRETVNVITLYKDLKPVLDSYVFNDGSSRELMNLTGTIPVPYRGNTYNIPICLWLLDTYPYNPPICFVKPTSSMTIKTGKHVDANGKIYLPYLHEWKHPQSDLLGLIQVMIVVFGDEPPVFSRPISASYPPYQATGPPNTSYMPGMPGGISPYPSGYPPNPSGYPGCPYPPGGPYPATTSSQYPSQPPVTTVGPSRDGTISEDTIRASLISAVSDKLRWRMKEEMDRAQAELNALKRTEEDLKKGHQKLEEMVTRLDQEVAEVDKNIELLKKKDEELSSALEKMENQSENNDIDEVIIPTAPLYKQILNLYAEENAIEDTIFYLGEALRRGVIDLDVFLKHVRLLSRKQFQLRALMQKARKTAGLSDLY
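Fluorescence polarization binding of Tsg101 binding domain (10 uM final) to FITC-labeled PTAP-motif peptide (50 nM final) in HEPES pH 7.5/NaCl/Tween 20/EDTA/TCEP buffer; 20 min at r.t. Actives by curve class, <25 µM, efficacy <60% inhibition.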
Starred values were filed as active, the others as inactive; i = inactive; ? = inconclusive; . = no result given; ! = repeats disagree; [ ] = another dose, or the depositor's remark. Most compounds without a hit are left out; they make up all but 2.5% or so of the library. Calls follow the shape of the dose curve; as a rule, active = well fitted curve in the direction sought with a large enough effect; inconclusive = small, poorly fitted or top-dose-only effect, or another doubt; inactive = no such curve, though single readings can be large; an effect the other way counts as inactive or inconclusive.

SMILES	GALK inhibitor	HTT prom inh	NTMT1 inhibitor	SKOV3 invasion	HTT-AS promoter	PTAP-TSG101 blk
Cc1ccc(NC(=O)CCc2c(C)nc3cc(-c4ccccc4)nn3c2C)cc1F	0%	2µM*	-19%	-25%	-71%	i
O=C(CC1Nc2cccc3cccc(c23)NC1=O)Nc1ccc(F)cc1 (configuration not stated)	1%	0%	-20%	-8%	-24%	i
CN1CCC(Nc2ncc3ncnc(Nc4ccc(F)c(Cl)c4)c3n2)CC1	.	-16%	45µM*	.	-11%	.
CC(C)c1ccccc1Cc1cc(C(=O)Nc2ccc(S(=O)(=O)c3ccccc3C(C)(C)C)cc2)c(O)c(O)c1O	.	?	71µM*!	-24%	-36%	.
Cc1nc2cc(-c3ccccc3)nn2c(C)c1CCC(=O)N1CCN(c2ccc(F)cc2)CC1	7%	2µM*	26%	-2%	-75%	i
CC1=C(c2ccc(NC(=O)c3c(F)cccc3F)cc2)CN(c2nccs2)CC1	.	.	8%[57.5 µM]	.	.	.
Cc1ccc(/C=C/C(=O)Nc2ccccc2C(N)=O)o1	4%	60%	?	1%	4µM*	i
CCc1cccc(NC(=O)Nc2ccc3c(c2)N(C)C(=O)c2ccccc2S3)c1	?	32µM*	5%	-11%	-38%	i
CCN(CC)CCNC(=O)c1c(C)[nH]c(/C=C2\C(=O)Nc3ccc(Cl)cc32)c1C	.	.	25µM*	.	.	.
CCCCOc1ccc(CNC(=O)c2cc3n(n2)CCCN(Cc2ccc(C)cc2)C3=O)cc1	-4%	25µM*	4%	-12%	-23%	i
CC1(C)CCC2(C(=O)OC3OC(CO)C(O)C(O)C3O)CCC3(C)C(=CCC4C5(C)CCC(OC6OC(C(=O)O)C(OC7OC(CO)C(O)C(O)C7O)C(OC7OC(CO)C(O)C(O)C7O)C6O)C(C)(C)C5CCC43C)C2C1 (configuration not stated)	.	.	6%[12.6 µM]	.	.	.
O=C1OC2(c3ccccc31)c1cc(Br)c(O)c(Br)c1Oc1c2cc(Br)c(O)c1Br	.	2%	50µM*	.	-10%	.
C=C1C2(C)CC3C4(C)OC(C5OC56C4=CC(=O)OC6(C)C)C3(C)C13C(=O)OC(C)C3(O)C2=O (configuration not stated)	.	.	6%[29.8 µM]	.	.	.
Cc1c(C)n(Cc2ccccc2)c2ccc(C(=O)NCc3ccc(OC(C)C)cc3)cc12	-1%	-16%	-5%	8%	-23%	i
Nc1ccccc1CNc1ccc(S(=O)(=O)Nc2nccs2)cc1	.	.	38%	.	.	.
Nc1ncnc(Nc2ccc(OCc3ccccc3)c(Cl)c2)c1/C=N/OCCN1CCOCC1	.	.	6%	.	.	.
S=P(N1CC1)(N1CC1)N1CC1	.	-5%	16µM*!	-6%	-7%	.
COc1ccc(Nc2ncnc3c2cnn3-c2cc(Cl)ccc2C)cc1OC	5%	-30%	?	i	0%	i
COc1cccc(C2CC(=O)N3CN(C4CCCCC4)CSC3=C2C#N)c1 (configuration not stated)	0%	-20%	11µM*	-6%	-16%	i
O=C(C1CCC(CNS(=O)(=O)c2ccc(Br)s2)CC1)N1CCN(c2ccccc2)CC1 (configuration not stated)	2%	0%	-6%	0%	-29%	i
Cc1oc(-c2ccc(Cl)cc2)nc1CN1CCC(C(=O)NCCCN2CCN(c3cccc(Cl)c3)CC2)CC1	8%	-21%	79µM*	-4%	-30%	i
O=S(=O)(Nc1nccs1)c1ccc(NCc2cccc(O)c2)cc1	.	.	-12%	.	.	.
Cc1cc(N[S+](=O)([O-])c2ccc(NC(=O)Cc3ccc(Cl)nc3)cc2)no1	.	.	16%	.	.	.
O=C(Nc1ccc2oc(-c3cccnc3)nc2c1)c1ccc(-c2cccc(Cl)c2)o1	-2%	?	25µM*	-16%	-33%	i
COc1cc2nc(N3CCCC3)nc(NCCCCCN3CCCC3)c2cc1OC	.	.	32µM*	.	.	.
SMILES	GALK inhibitor	HTT prom inh	NTMT1 inhibitor	SKOV3 invasion	HTT-AS promoter	PTAP-TSG101 blk
C=C(C(=O)O)[C@@H]1CC[C@@]2(C)CC[C@@H](O)C(=C)C2C1 (some centres not stated)	.	.	15%[57.5 µM]	.	.	.
O=C(Nc1cc(-c2nc3cc(Cl)ccc3o2)ccc1Cl)c1cccc2ccccc12	8%	25%	3%	5%	18µM*	i
Oc1ccc(/C=C/c2cc(O)cc(O)c2)cc1	.	7%	45µM*!	.	?	.
C=C1Cc2c(Cl)cc3[nH]c4c5c3c2[C@@]2(O)[C@@H]1C[C@@H]2C(C)(C)O[C@H]5C1CC[C@@]2(O)[C@@]35O[C@@H]3[C@H]3OC(C)(C)[C@H]3O[C@H]5CC[C@]2(C)[C@@]41C (some centres not stated)	.	.	-14%[12.6 µM]	.	.	.
COc1ccc(OC)c(C2C(C#N)=C(N)Oc3n[nH]c(-c4ccc5ccccc5c4)c32)c1 (configuration not stated)	.	.	-8%[57.5 µM]	.	.	.
CC(=O)Nc1ccc(NC(=O)C2CCN(c3cnccn3)CC2)cc1	?	-4%	?	i	-10%	i
CCN(CC)CCn1c(-c2ccccc2)nc2c(NCCO)nc(C)nc21	.	.	89µM*	.	.	.
Cc1ccc(C)c(Nc2nc3nonc3nc2Nc2cccc(C)c2C)c1	-2%	?	11%	-33%	-88%	i
COCCNC(=O)Cn1nc(C)c2c(C)n(-c3ccc(C)cc3)nc2c1=O	-1%	-13%	0%	-6%	-27%	i
CCOC(=O)c1ccc(-c2ccc(/C=C(\C#N)c3nc4ccc(C)cc4[nH]3)o2)cc1	0%	?	?	3.2µM*	7%	i
O=C(Nc1ccc(N2CCOCC2)c(C(=O)O)c1)c1ccc(Br)cc1	-2%	-2%	89µM*	-14%	18%	i
CC(C)C(N)C(=O)OCC(CO)OCn1cnc2c(=O)[nH]c(N)nc21 (configuration not stated)	.	.	15%	.	.	.
COc1ccc(-c2cc(C(C)=O)c(C)n2CCC(=O)Nc2ccc(C)cc2Cl)cc1	0%	-39%	89µM*	-12%	-33%	i
O=C1c2ccccc2C(=O)C1(c1ccccc1)N1CCN(c2cccc(C(F)(F)F)c2)CC1	3%	?	7%	-20%	-22%	i
O=C(c1ccc(C#Cc2cccc(F)c2)cn1)N1CC2CC2C1 (configuration not stated)	.	.	8%[57.5 µM]	.	.	.
CC(C)OC(=O)[C@H](C)N[P@](=O)(OC[C@H]1O[C@@H](n2ccc(=O)[nH]c2=O)[C@](C)(F)[C@@H]1O)Oc1ccccc1	.	.	-27%	.	.	.
